From ChEMBL document CHEMBL3988442, “University of Dundee, Small-Polar-MMV Screening Library” (2021)
Among all 48,000 compounds or so, about 13,000 (27%) showed an effect of 50% or more. The list shows a part of the results.

tested on: Wolbachia pipientis; test: Anti-Wolbachia Cell-Based Screen; assay type: functional; set-up: scale not given: in the data most compounds retested in dose-response had high values; settings: 5 µM

| Compound | Percent Effect [%] |
| --- | --- |
| Cc1cccc(N(CCC(N)=O)C(=O)c2cc(-n3cccn3)ccn2)c1 | -21.32 |
| O=c1cccnn1CC1CN(c2ncc(F)cn2)Cc2nccn2C1 (stereo not drawn) | 114.7 |
| O=C(NCc1ccc(Br)cc1)NCC1CCOC1 (stereo not drawn) | -13.61 |
| CC(=O)N1CCC(c2nccnc2Nc2cnccn2)CC1 | 118.2 |
| CS(=O)(=O)CCNC(=O)NCCc1cc2ccccc2o1 | -10.03 |
| Cc1cc(N2CCCC(OC(=O)CCN3CCCC3=O)C2)nc(C)n1 (stereo not drawn) | -12.05 |
| COc1cc(OC)cc(C(=O)NCCCNc2ncccn2)c1 | 15.23 |
| CN(CCCc1cc(-c2cccc(F)c2)n[nH]1)C(=O)CCn1cncn1 | 11.69 |
| COc1ccc(CN(C(=O)C(C)SC)c2cnn(C)c2)c(OC)c1 (stereo not drawn) | -2.56 |
| O=C1CC2(CCN(C(=O)c3ccncc3)CC2)Oc2c(Cl)cc(Cl)cc21 | 113.6 |
| Cc1nccn1CCC1CCN(c2ccncn2)CC1 | -24.71 |
| Cc1ccc(CN(CCN(C)C)Cc2ncc[nH]2)s1 | -6.049 |
| CCn1nccc1C(=O)NC(Cn1cccn1)C(C)(C)C (stereo not drawn) | 98.31 |
| O=C1CC(c2ccsc2)c2snc(C(=O)O)c2N1 (stereo not drawn) | -3.117 |
| Cc1c(C(=O)NC2(C#N)CCCC2)nnn1-c1ccccc1Cl | -3.476 |
| COc1ccc(C(=O)N2CCC(Oc3cccc(C)c3)(C(=O)O)CC2)o1 | -1.031 |
| Cc1nc(N2CCCC2)nc(N2CCC(O)(C(=O)O)CC2)c1C | -11.99 |
| O=C1OCCN1CCS(=O)(=O)c1cccc(Br)c1 | -18.91 |
| CC(=O)NCCc1ccc(S(=O)(=O)N(C)C(C)C(C)(C)C)s1 (stereo not drawn) | -15.89 |
| Cc1cc(NCC(C)C)ccc1C(=O)N(C)C | -5.944 |
| c1ccc(CCCn2ccnc2-c2cn(C3CCNCC3)nn2)nc1 | 103.3 |

| Compound | Percent Effect [%] |
| --- | --- |
| COc1cc2ccn(CCS(C)(=O)=O)c(=O)c2cc1F | 3.704 |
| Cc1nccn1CCC1CCN(C2CCC3(CCNCC3)CC2)CC1 | 84.73 |
| Cc1nc2n(n1)CC(NCCc1cccs1)CC2 (stereo not drawn) | 7.216 |
| Cc1nc(CCNC(=O)NC2CCCN(c3ncccn3)C2)cs1 (stereo not drawn) | 107.1 |
| CCn1nc(C)cc1C(=O)NCc1cccnc1N(C)C | -6.394 |
| CC(C)(NS(C)(=O)=O)C(=O)NCCc1csc2ccccc12 | 9.786 |
| CN(C)C(=O)COCc1cncc2c1CCN(Cc1cnn(C)c1)C2.O=C(O)C(F)(F)F.O=C(O)C(F)(F)F | -8.97 |
| CC(C)(C)OC(=O)NC(C)(C)c1noc(Cn2ccnc2)n1 | 11.22 |
| CC(=O)NCCCSC1CCN(c2c(F)cccc2F)C1=O (stereo not drawn) | 8.134 |
| CCC(C)(C)C(=O)N1C[C@@H]2C[C@@H](c3nnc(C)[nH]3)O[C@@H]2C1 | 92.76 |
| CCOc1cc([C@@H]2N[C@H](c3nccs3)Cc3ccsc32)ccc1OC | 100.4 |
| Cc1cccc(C(=O)N2CCCC2)c1NCC(=O)NC(C)(C#N)C1CC1 (stereo not drawn) | 5.415 |
| Cc1ccc(-c2cc(-c3nc(CN4CCN(C)CC4)no3)[nH]n2)s1 | -11.14 |
| COc1ccccc1OCC(=O)Nc1ncccc1OC(F)F | -1.305 |
| Cn1cc(-c2csc(N3CCOCC3)n2)cn1 | -6.106 |
| CC(C)c1nn(C)c(Cl)c1CNCc1ccc2c(c1)OCCO2.Cl | -6.63 |
| CCn1ncc2c1C(COCC1CC1)N(C(=O)c1ccncn1)CC2.O=C(O)C(F)(F)F (stereo not drawn) | -5.083 |
| COCCCNC(=O)NCc1nc(C)c(C)o1 | 1.858 |
| COc1ccccc1NC(=O)NC(C)c1nc[nH]n1 (stereo not drawn) | -1.106 |
| N#Cc1cccc(OCCN2CCC(C(=O)N3CCOCC3)CC2)c1 | -12.33 |
| CC(C)c1nc(CN(C)C2CCN(Cc3nc(C4CC4)no3)C2)no1 (stereo not drawn) | -21.22 |

| Compound | Percent Effect [%] |
| --- | --- |
| O=c1n(Cc2ccc(F)cc2)nc2ncccn12 | 93 |
| CC(OCC(F)(F)F)C(=O)Nc1ccc(-n2cncn2)nc1 (stereo not drawn) | -8.836 |
| CN(C)c1ccc(C(=O)N2CCN(C(=O)N3CCCCC3)CC2)nn1 | 6.871 |
| Cc1ccc(CN2CCN(c3nc4c(s3)c(C)nn4C)C(C)C2=O)cc1 (stereo not drawn) | -1.858 |
| CC(=O)N[C@@H]1CN(Cc2ccccc2-n2nc(C)cc2C)C[C@H]1C(C)C | 5.074 |
| O=C(c1cc(C2CCCCN2CCO)n[nH]1)N1CCOCC1.O=CO (stereo not drawn) | 127.4 |
| O=C(c1ccncc1F)N1CCc2ncnc(N3CCOCC3)c2CC1 | 22.92 |
| CN1CC2(CCN(Cc3cccnc3)CC2)c2cc(F)ccc21 | 3.699 |
| COc1cccc2c1OCC(C(=O)N1CCN(C3CCCC3)C(=O)C1)C2 (stereo not drawn) | -9.278 |
| CCCN1CCCn2nc(CNC(=O)CN(C)C3CCCC3)cc2C1 | -1.804 |
| Cc1cccc(CN2CCc3ncnc(NC4CCC4)c3CC2)n1.O=C(O)C(F)(F)F.O=C(O)C(F)(F)F | 78.48 |
| Cc1[nH]c(=O)[nH]c(=O)c1CC(=O)N1CCC(Oc2ccc(F)cc2)CC1 | -20.3 |
| COc1cccc([C@@H]2N[C@H](c3nccs3)Cc3ccsc32)c1OC | 146.2 |
| COC(=O)c1cccn1C1CCN(Cc2cnc3ccccn23)CC1 | 132 |
| COc1ccc(CN2CC[C@@]3(O)CCCC[C@H]3C2)cc1C(=O)O | -6.5 |
| OCCN(Cc1nc(-c2ccc3c(c2)OCO3)no1)CC1CC1 | -12.91 |
| CCCC(C(=O)NC1CCN(S(C)(=O)=O)CC1)n1cccc1 (stereo not drawn) | -3.816 |
| CC(C)c1nnc2n1CCN(C(=O)c1ccc(OCC3CC3)nc1)C2 | -21 |
| Cc1nccc([C@@H]2C[C@H]3CN(S(=O)(=O)c4ccccc4)C[C@H]3O2)n1 | 93.7 |
| Cc1n[nH]c(C)c1CCN(C)C(=O)c1ccc(CCC(C)(C)O)cc1 | 11.25 |
| COc1cc(OC)nc(N2CCC3(CC2)OCCCC3O)n1 (stereo not drawn) | -8.22 |
